# The supplement of paper PMC12669032
# A number with no mark means an inactive call.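 Rule for the calls: active = AUC reduced over 20% with Padj below 0.05 in at least 2 of 3 replicates; inactive = otherwise.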
# Key:
# [1] = test system: Roseburia intestinalis; assay: growth AUC relative to DMSO control (median of replicates) (fraction); higher = more growth (less inhibition), active = hit call of the paper; conditions: 20 µM; 24 h
# In short: (§1)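 Gut bacterial monocultures were grown anaerobically at 37 °C in mGAM, starting at OD600 0.05, with 20 µM compound (1% DMSO) in round-bottom 96-well plates under pierced gas-permeable seals. OD600 was read hourly for 24 h. Area under the growth curve (minimum OD set to 0) was normalised to the plate median of DMSO controls, or to row and column medians on the industrial chemical plate. The value is the median of three biological replicates grown on separate days.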
# [2] = test system: Streptococcus salivarius; assay: as above; conditions: 20 µM; 24 h
# In short: as §1
SMILES,growth AUC [1],growth AUC [2]
COC(=O)/C(C)=C/OP(=S)(OC)OC,0.981,1.01
CS(=O)(=O)c1ccc(C(=O)C2C(=O)CCCC2=O)c([N+](=O)[O-])c1,0.976,1.03
COC(=O)c1cc(Oc2ccc(Cl)cc2Cl)ccc1[N+](=O)[O-],0.891,1.02
COc1nc(NC(C)C)nc(NC(C)C)n1,0.963,1.05
CC(Cc1ccc(C(C)(C)C)cc1)CN1C[C@@H](C)O[C@@H](C)C1 (some centres undefined),1.06,0.999
COC(=O)N(C(=O)N1CO[C@@]2(C(=O)OC)Cc3cc(Cl)ccc3C2=N1)c1ccc(OC(F)(F)F)cc1,0.907,0.873
CS(=O)(=O)c1ccc(C(=O)C2C(=O)CCCC2=O)c(Cl)c1COCC(F)(F)F,0.964,0.974
OCC(O)CCl (centres undefined),1.02,1
CCN(CC)C(=O)C(C)Oc1cccc2ccccc12 (centres undefined),1.08,0.959
COc1cc(OC)nc(NC(=O)NS(=O)(=O)c2ncccc2C(F)(F)F)n1,1,1.01
CN(C)S(=O)(=O)N(SC(F)(Cl)Cl)c1ccccc1,0.993,0.998
Nc1cc(Cl)ccc1Cl,1.09,1
Fc1ccc(Oc2ccnc3cc(Cl)cc(Cl)c23)cc1,1.02,0.956
O=C1C[C@@H]2OCC=C3CN4CC[C@]56c7ccccc7N1[C@H]5[C@H]2[C@H]3C[C@H]46,0.998,0.968
COc1nc(C)nc(NC(=O)NS(=O)(=O)c2ccccc2Cl)n1,0.995,0.992
CS(=O)(=O)c1cc(C(F)(F)F)ccc1C(=O)c1cnoc1C1CC1,1.03,1.01
c1ccc2c(c1)-c1cccc3cccc-2c13,0.956,0.972
N#Cc1c(O)c(Cl)c(Cl)c(C#N)c1Cl,1.06,1
"ClC1=C(Cl)C2(Cl)[C@H]3[C@H]4O[C@H]4[C@H](Cl)[C@H]3C1(Cl)C2(Cl)Cl (single isomer, unassigned; isomer a)",0.954,0.976
Oc1ccc(Cl)cc1,0.972,0.984
ClC1=C(Cl)[C@]2(Cl)C3CC=CC3[C@@]1(Cl)C2(Cl)Cl (some centres undefined),1,1

SMILES,growth AUC [1],growth AUC [2]
O=S(=O)(c1ccccc1)c1ccccc1,0.956,0.943
CCSC(=O)N1CCCCCC1,1,1.01
CC(C)c1ccc(NC(=O)N(C)C)cc1,0.95,0.956
CN(C)C(=O)Nc1cccc(OC(=O)NC(C)(C)C)c1,1.05,0.975
CCCCC(CC)COC(=O)c1ccccc1C(=O)OCC(CC)CCCC (centres undefined),0.971,0.967
CC(Oc1ccc(Oc2nc3ccc(Cl)cc3o2)cc1)C(=O)O (racemic),1.12,0.999
CNC(=O)Oc1ccc(N(C)C)c(C)c1,0.949,0.992
COC(=O)c1ccccc1S(=O)(=O)NC(=O)Nc1nc(C)nc(OC)n1,0.978,0.935
CCCC1COC(Cn2cncn2)(c2ccc(Cl)cc2Cl)O1 (centres undefined),0.995,0.964
COP(=S)(OC)Oc1ccc(SC)c(C)c1,1.03,0.965
CNC(=O)N(C)c1nnc(C(C)(C)C)s1,1.03,0.959
CC1(C)CN=C(NN=C(/C=C/c2ccc(C(F)(F)F)cc2)/C=C/c2ccc(C(F)(F)F)cc2)NC1,0.391 (active),1.1
COCC(=O)N(c1c(C)cccc1C)N1CCOC1=O,0.994,1
CSc1nc(N=[N+]=[N-])nc(NC(C)C)n1,1.1,1.07
N#Cc1cc(Br)c(O)c(Br)c1,0.953,0.959
CCCN(CCCl)c1c([N+](=O)[O-])cc(C(F)(F)F)cc1[N+](=O)[O-],0.989,0.928
CCNS(=O)(=O)C(F)(F)C(F)(F)C(F)(F)C(F)(F)C(F)(F)C(F)(F)C(F)(F)C(F)(F)F,1.03,0.96
CON(C)C(=O)Nc1ccc(Cl)cc1,1.02,1.04
CC(C)=CC1C(C(=O)OCc2coc(Cc3ccccc3)c2)C1(C)C (centres undefined),0.921,0.99
COP(=O)(NC(C)=O)SC (centres undefined),1.01,1.01
COP(=O)(OC)O/C(=C\Cl)c1ccc(Cl)cc1Cl,1.03,1
